About 83,000 compounds went through this panel and 20% of them were active in at least one assay; those are over-represented in the sample as a whole.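 How to read the values: 0–100, growth inhibition (40 = 60% inhibited); 0, no net growth; -100 to 0, cell death (-40 = 40% of starting cells died; -100 = all dead).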 Values without a mark were called inactive. The source made the active and inactive calls. Rule for the calls: active = growth percent below 10; inactive = the rest.

Holding throughout (assay): NCI-60 one-dose screen, 48 h (100 = growth as untreated, 0 = no growth, -100 = all killed)
Settings in all cases: 10 µM unless noted

Test [1] has as its system SR leukemia.
Test [2] relates to RPMI-8226 leukemia.
For test [3], the system named is OVCAR-8 ovarian.
In test [4] the test system is OVCAR-5 ovarian.
Test [5] concerns OVCAR-4 ovarian.
Test [6] deals with SK-OV-3 ovarian.
The subject of test [7] is IGROV1 ovarian.
In test [8] the test system is OVCAR-3 ovarian.
Test [9] relates to HS 578T breast.
For test [10], the system named is NCI/ADR-RES ovarian.
Test [11] has as its system T-47D breast.
The test system of test [12] is MDA-MB-435 melanoma.
In test [13] the test system is SW-620 colon.
The subject of test [14] is MCF7 breast.
The subject of test [15] is HCT-116 colon.
Test [16] concerns HCC-2998 colon.
For test [17], the system named is KM12 colon.
For test [18], the system named is BT-549 breast.

With `COc1ccc(C2=NN(c3ccc(S(N)(=O)=O)cc3)C(c3cn(-c4ccccc4)nc3-c3ccc(Cl)cc3)C2)cc1` (configuration not stated), the growth in test [1] was 77.9%; in test [2], 78%; in [3], 91.1%; in test [4] it was 114%; in test [5], 107%; in [6] it was 97.7%. Also, the growth in test [7] was 105%; in test [8], 92.4%; in [9], 109%; in [10], 90.1%; in test [11], 67.1%; in test [12], 79.3%. In addition, the growth in test [13] is 101%; in [14], 66.7%; in test [15], 74.5%; in test [16], 98.2%; in [17] it was 88.6%.
`COc1ccc(-c2nc3sccn3c2-c2ccnc(NCCCNS(=O)(=O)c3ccc4ccccc4c3)n2)cc1`: the growth in test [1] is 57%; in test [2], 54.9%; in test [3] it was 57.3%; in test [4], 132%; in [5], 68.1%; in [6] it was 95.1%. Further, the growth in test [7] is 75.3%; in test [8] it was 82.7%; in test [9], 92.1%; in test [10], 53.5%; in test [11] it was 32.6%; in test [12], 50%. Besides, the growth in test [13] was 105%; in test [14] it was 52.2%; in test [15], 60.2%; in test [16], 84.1%; in [17] it was 50.1%.
As to `COc1cccc(NC(=O)Cn2cc3c(=O)oc4ccccc4c3n2)c1`, the growth in test [1] was 110%; in test [2], 97.9%; in test [3] it was 112%; in [4] it was 113%; in test [5], 92.8%; in [6] it was 113%. In addition, the growth in [7] is 97.1%; in test [8], 99.1%; in test [9] it was 104%; in test [10], 100%; in test [18] it was 94.5%; in test [12] it was 88.1%. In addition, the growth in [13] is 103%; in test [14], 88.1%; in [15] it was 99.5%; in [16], 110%; in [17] it was 100%.
Turning to `CCC(=O)Oc1cc(/C=C/C(=O)O[C@H]2C[C@H]3CN4CCc5c([nH]c6cc(OC)ccc56)[C@@H]4C[C@@H]3[C@@H](C(=O)OC)[C@@H]2OC)ccc1OC`, the growth in test [1] was 1.95% (active); in test [2], 39.9%; in [3], 86.8%; in test [4] it was 87%; in test [5] it was 56.9%; in test [6] it was 86.5%. Further, the growth in test [7] was 88.5%; in [8], 73.1%; in test [9], 56.5%; in test [10], 87.1%; in [11], 60.6%; in [12], 67.1%. Further, the growth is 83% in test [13]; 48.2% in [14]; 53.3% in [15]; 115% in test [16]; 95.3% in test [17].
As for `COc1cc(C2C=C(C)N=C3SC(C)=NN32)cc(OC)c1OC` (configuration not stated), the growth in [1] is 96.3%; in test [2] it was 108%; in test [3], 104%; in test [4], 95.9%; in [5] it was 104%; in test [6] it was 92.5%. Further, the growth is 101% in test [7]; 106% in test [8]; 114% in test [9]; 101% in test [10]; 92.3% in [11]; 112% in test [12]. Also, the growth in [13] was 112%; in test [14], 91.6%; in [15] it was 106%; in test [16], 107%; in test [17], 102%.
For the compound `Cc1ccc(S(=O)(=O)OC2COCOC2C(OS(=O)(=O)c2ccc(C)cc2)C2OCOCC2OS(=O)(=O)c2ccc(C)cc2)cc1` (configuration not stated), the growth is 96.2% in test [1]; 107% in test [2]; 103% in test [3]; 101% in test [4]; 118% in [5]; 107% in test [6]. Also, the growth in [7] was 110%; in [8], 110%; in test [9] it was 107%; in [10], 110%; in test [18], 98.2%; in test [12], 108%. For the same compound, the growth is 108% in test [13]; 103% in test [14]; 105% in [15]; 113% in [16]; 107% in [17].
In the case of `O=c1oc2cc(OS(=O)(=O)c3ccc(F)cc3)ccc2c2c1CCCCC2`, the growth in test [1] is 53.7%; in [2], 34.8%; in test [3], 77.6%; in test [4], 66.2%; in test [5] it was 58.1%; in test [6] it was 95.9%. In addition, the growth in test [7] was 95.2%; in [8], 77.8%; in test [9] it was 88%; in test [10] it was 51.1%; in test [11], 30.3%; in test [12], 78.5%. Moreover, the growth in test [13] was 46.3%; in test [14] it was 59.9%; in test [15], 54.4%; in test [16], 69.8%; in [17], 55.1%.
Regarding `CCNC(=O)CCCCC(=O)c1c(C)[nH]c(/C=C2\N=C(c3ccc[nH]3)C=C2OC)c1C`, the growth in test [1] was 45.6%; in [2], 51.6%; in [3], -38.3% (active); in test [4] it was 66.3%; in [5] it was -59.4% (active); in test [6] it was 57.7%. Further, the growth in test [8] is -77.9% (active); in test [9] it was 54.9%; in [10], 15.4%; in test [11], -46.3% (active); in test [18], -36.1% (active); in test [12] it was -18.4% (active). Also, the growth was -65.4% (active) in test [13]; -17.4% (active) in test [14]; -100% (active) in [15]; 48.6% in test [16]; -56.9% (active) in test [17].
In the case of `COC1=CC(c2ccc[nH]2)=N/C1=C\c1[nH]c(C)c(C(=O)CCC(=O)Oc2ccc3c(c2)CCC2C3CC[C@]3(C)[C@@H](O)CC[C@@H]23)c1C` (some centres not stated), the growth in test [1] is -17.6% (active); in test [2], -12.2% (active); in [3], -3.79% (active); in [4], 27.7%; in test [5] it was 43.1%; in test [6], 51.1%. Besides, the growth in [7] is 16.8%; in test [9], 20.4%; in test [10], 8.32% (active); in [11], 20.5%; in [18] it was 27%; in test [12] it was 11.9%. Also, the growth in test [13] was -51.1% (active); in [15] it was -84.2% (active); in test [16] it was 9.51% (active); in test [17], 3.48% (active).
